Among the data in PubChem BioAssay (EPA / NIEHS) are outcome and AC50 values, retold here.

Experiment [1] is described as follows: BSK_hDFCGF_SRB: Viability Assessment in the BioMAP Diversity Plus: hDFCGF Assay (AID 2283061).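 Also: cells exposed to compound for 24 h before the read.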 To be noted: primary human foreskin fibroblasts. In outline: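 SRB-based viability read on primary human skin fibroblasts at 24 h: TCA fixation, 0.1% dye, 560 nm. Gain or loss of signal is fitted against the DMSO negative control.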
Read-out in experiment [2]: TIMP metallopeptidase inhibitor 1 (TIMP1), TIMP1 (gene 7076)
In words: BSK_hDFCGF_TIMP1: BioMAP Diversity Plus: hDFCGF Assay for TIMP metallopeptidase inhibitor 1 (TIMP1) Biomarker Activity (AID 2283062). The conditions noted are these: primary human foreskin fibroblasts; actives raise or lower the signal. In outline:
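Bidirectional curve fitting against DMSO baseline yielded this endpoint, based on ELISA detection of TIMP-1 in primary human foreskin fibroblasts exposed to compound for 24 h.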

Read-out in experiment [3]: Monokine induced gamma interferon (MIG), CXCL9 (gene 4283)
In words: BSK_hDFCGF_MIG: BioMAP Diversity Plus: hDFCGF Assay for Monokine induced gamma interferon (MIG) Biomarker Activity (AID 2283063). To be noted: primary human foreskin fibroblasts; actives raise or lower the signal. A digest of the protocol:
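Endpoint derived by bidirectional fitting relative to DMSO; MIG quantified via ELISA in primary human foreskin fibroblasts harvested 24 h after dosing.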

Read-out in experiment [4]: Matrix Metallopeptidase 1 (MMP1), MMP1 (gene 4312)
As to the kind of experiment: BSK_hDFCGF_MMP1: BioMAP Diversity Plus: hDFCGF Assay for Matrix Metallopeptidase 1 (MMP1) Biomarker Activity (AID 2283064). The conditions noted are these: primary human foreskin fibroblasts; actives raise or lower the signal. A digest of the protocol:
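Primary human foreskin fibroblasts in the hDFCGF system were dosed with test chemical, and MMP1 was measured by ELISA 24 h later. Values come from bidirectional curve fitting against the DMSO baseline.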

Read-out in experiment [5]: Vascular cell adhesion molecule 1 (VCAM1), VCAM1 (gene 7412)
As to the kind of experiment: BSK_hDFCGF_VCAM1: BioMAP Diversity Plus: hDFCGF Assay for Vascular cell adhesion molecule 1 (VCAM1) Biomarker Activity (AID 2283065).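 As to AC50: VCAM-1 protein level quantified by ELISA after 24 h chemical exposure.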 The conditions noted are these: primary human foreskin fibroblasts; actives raise or lower the signal. A digest of the protocol: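 Measured after 24 h chemical treatment of primary human skin fibroblasts, VCAM-1 was detected by ELISA and concentration-response analysed in both directions versus DMSO vehicle.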

Read-out in experiment [6]: Plasminogen activator inhibitor-1 (PAI1), SERPINE1 (gene 5054)
In words: BSK_hDFCGF_PAI1: BioMAP Diversity Plus: hDFCGF Assay for Plasminogen activator inhibitor-1 (PAI1) Biomarker Activity (AID 2283066). To be noted: primary human foreskin fibroblasts; actives raise or lower the signal. A digest of the protocol: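 Human foreskin fibroblast primary cells, 24 h chemical exposure; PAI-1 measured by ELISA. Bidirectional fitting relative to DMSO; parallel cultures stained with SRB for total protein to flag overt cytotoxicity.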

Read-out in experiment [7]: Intercellular Adhesion Molecule 1 (ICAM1), ICAM1 (gene 3383)
In words: BSK_KF3CT_ICAM1: BioMAP Diversity Plus: KF3CT Assay for Intercellular Adhesion Molecule 1 (ICAM1) Biomarker Activity (AID 2283067). To be noted: primary human keratinocytes with fibroblasts; actives raise or lower the signal. A digest of the protocol: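 Bidirectional curve fitting against a DMSO baseline was applied to ICAM-1 ELISA signal from primary human skin co-cultures harvested 24 h after treatment, with SRB staining of parallel wells for overt cytotoxicity.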

Read-out in experiment [8]: Interferon-gamma inducible Protein 10 (IP10), CXCL10 (gene 3627)
As to the kind of experiment: BSK_KF3CT_IP10: BioMAP Diversity Plus: KF3CT Assay for Interferon-gamma inducible Protein 10 (IP10) Biomarker Activity (AID 2283068). The conditions noted are these: primary human keratinocytes with fibroblasts; actives raise or lower the signal. In outline: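 Human keratinocyte plus foreskin fibroblast primary co-culture exposed to test chemical for 24 h; IP-10 measured by ELISA. Concentration-response fitted bidirectionally against DMSO control as baseline.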

The nature of experiment [9]: BSK_KF3CT_SRB: Viability Assessment in the BioMAP Diversity Plus: KF3CT Assay (AID 2283069).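 Also: total protein by sulforhodamine B staining as a cytotoxicity measure; read 24 h after compound addition.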 To be noted: primary human keratinocytes with fibroblasts. A digest of the protocol: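 Human primary keratinocyte plus foreskin fibroblast co-culture exposed to chemicals for 24 h. Total protein measured by 0.1% sulforhodamine B staining after 10% TCA fixation, read at 560 nm; bidirectional fitting versus DMSO baseline.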

Read-out in experiment [10]: Interleukin-1 alpha (IL1a), IL1A (gene 3552)
As to the kind of experiment: BSK_KF3CT_IL1a: BioMAP Diversity Plus: KF3CT Assay for Interleukin-1 alpha (IL1a) Biomarker Activity (AID 2283070). To be noted: primary human keratinocytes with fibroblasts; actives raise or lower the signal. A digest of the protocol:
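Human keratinocyte plus foreskin fibroblast primary co-culture, sampled 24 h after chemical dosing. IL-1a measured by ELISA; responses fitted bidirectionally against DMSO baseline (negative control), so gain or loss of signal both count.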

Read-out in experiment [11]: TIMP metallopeptidase inhibitor 2 (TIMP2), TIMP2 (gene 7077)
In words: BSK_KF3CT_TIMP2: BioMAP Diversity Plus: KF3CT Assay for TIMP metallopeptidase inhibitor 2 (TIMP2) Biomarker Activity (AID 2283071). The conditions noted are these: primary human keratinocytes with fibroblasts; actives raise or lower the signal. In outline:
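Co-culture of human primary keratinocytes and foreskin fibroblasts, measured 24 h after chemical dosing. TIMP-2 quantified by ELISA and fitted in both directions relative to DMSO. Cytotoxicity checked in parallel cultures by SRB total-protein staining.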

Read-out in experiment [12]: Transforming growth factor beta 1 (TGFb1), TGFB1 (gene 7040)
As to the kind of experiment: BSK_KF3CT_TGFb1: BioMAP Diversity Plus: KF3CT Assay for Transforming growth factor beta 1 (TGFb1) Biomarker Activity (AID 2283072). To be noted: primary human keratinocytes with fibroblasts; actives raise or lower the signal. A digest of the protocol: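 Human keratinocyte/foreskin fibroblast co-culture; TGF-b1 measured by ELISA 24 h after dosing, fitted bidirectionally versus DMSO. Cytotoxicity checked in parallel cultures by total protein (SRB staining, 560 nm).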

Read-out in experiment [13]: C-C motif chemokine 2 (Homo sapiens) (UniProt P13500)
In words: BSK_KF3CT_MCP1: BioMAP Diversity Plus: KF3CT Assay for Monocyte Chemoattractant Protein 1 (MCP1/CCL2) Biomarker Activity (AID 2283073). The conditions noted are these: primary human keratinocytes with fibroblasts; actives raise or lower the signal. A digest of the protocol:
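Biomarker MCP-1 is measured by ELISA in primary human keratinocytes co-cultured with foreskin fibroblasts, 24 h after chemical treatment; DMSO serves as the negative control and activity baseline.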

Read-out in experiment [14]: Matrix Metallopeptidase 9 (MMP9), MMP9 (gene 4318)
In words: BSK_KF3CT_MMP9: BioMAP Diversity Plus: KF3CT Assay for Matrix Metallopeptidase 9 (MMP9) Biomarker Activity (AID 2283074). The conditions noted are these: primary human keratinocytes with fibroblasts; actives raise or lower the signal. In outline: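 Keratinocyte plus foreskin fibroblast human primary skin co-culture was dosed with chemical and MMP-9 was quantified by ELISA 24 h later. Bidirectional curve fitting used DMSO as negative control and activity baseline.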

Read-out in experiment [15]: urokinase plasminogen activator (uPA), PLAU (gene 5328)
As to the kind of experiment: BSK_KF3CT_uPA: BioMAP Diversity Plus: KF3CT Assay for urokinase plasminogen activator (uPA) Biomarker Activity (AID 2283075). The conditions noted are these: primary human keratinocytes with fibroblasts; actives raise or lower the signal. In outline:
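Human keratinocyte plus foreskin fibroblast primary co-culture exposed to chemical for 24 h. uPA levels were quantified by ELISA, and activity was fitted bidirectionally against a DMSO negative-control baseline.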

Read-out in experiment [16]: CD40, CD40 (gene 958)
In words: BSK_LPS_CD40: BioMAP Diversity Plus: LPS Assay for CD40 Biomarker Activity (AID 2283076). The conditions noted are these: primary human HUVEC with PBMC; actives raise or lower the signal. In outline:
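Using a multiplexed primary human co-culture (umbilical vein endothelium plus PBMC), CD40 was read by ELISA 24 h after dosing, with cytotoxicity tracked by sulforhodamine B staining of parallel cultures and activity fitted bidirectionally versus DMSO.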

Read-out in experiment [17]: E-selectin (Homo sapiens) (UniProt P16581)
As to the kind of experiment: BSK_LPS_Eselectin: BioMAP Diversity Plus: LPS Assay for Eselectin Biomarker Activity (AID 2283077). To be noted: primary human HUVEC with PBMC; actives raise or lower the signal. A digest of the protocol:
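Dose chemical onto LPS-driven HUVEC/PBMC co-culture; after 24 h, run ELISA for E-selectin; fit up- and down-going responses relative to DMSO control.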

Read-out in experiment [18]: Interleukin-8 (IL8), CXCL8 (gene 3576)
In words: BSK_LPS_IL8: BioMAP Diversity Plus: LPS Assay for Interleukin-8 (IL8) Biomarker Activity (AID 2283078). To be noted: primary human HUVEC with PBMC; actives raise or lower the signal. In outline: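 In this LPS system, chemical-treated human umbilical vein endothelium/PBMC co-cultures were harvested at 24 h for IL-8 ELISA.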

Experiment [19] can be described thus: BSK_LPS_SRB: Viability Assessment in the BioMAP Diversity Plus: LPS Assay (AID 2283079).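 Also: total protein by sulforhodamine B absorbance as a cytotoxicity measure; measured one day after compound addition.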 The conditions noted are these: primary human HUVEC with PBMC. In outline:
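Cytotoxicity endpoint in human endothelial–PBMC co-culture: 24 h exposure, then SRB (0.1%) staining, 560 nm read.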

Read-out in experiment [20]: Interleukin-1 alpha (IL1a), IL1A (gene 3552)
As to the kind of experiment: BSK_LPS_IL1a: BioMAP Diversity Plus: LPS Assay for Interleukin-1 alpha (IL1a) Biomarker Activity (AID 2283080). The conditions noted are these: primary human HUVEC with PBMC; actives raise or lower the signal. In outline:
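Primary human HUVEC and PBMC co-culture stimulated with LPS is dosed and harvested at 24 h. Both increases and decreases in ELISA-measured IL-1a are scored relative to DMSO.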

The structures appear in SMILES notation. The source made the active and inactive calls. The calls were made as follows: active = hit-call score of the fitted dose curve at least 0.9, where 1 is the maximum; inactive = score below 0.9.

Sequence of E-selectin (Homo sapiens) (P16581 whole entry, looked up): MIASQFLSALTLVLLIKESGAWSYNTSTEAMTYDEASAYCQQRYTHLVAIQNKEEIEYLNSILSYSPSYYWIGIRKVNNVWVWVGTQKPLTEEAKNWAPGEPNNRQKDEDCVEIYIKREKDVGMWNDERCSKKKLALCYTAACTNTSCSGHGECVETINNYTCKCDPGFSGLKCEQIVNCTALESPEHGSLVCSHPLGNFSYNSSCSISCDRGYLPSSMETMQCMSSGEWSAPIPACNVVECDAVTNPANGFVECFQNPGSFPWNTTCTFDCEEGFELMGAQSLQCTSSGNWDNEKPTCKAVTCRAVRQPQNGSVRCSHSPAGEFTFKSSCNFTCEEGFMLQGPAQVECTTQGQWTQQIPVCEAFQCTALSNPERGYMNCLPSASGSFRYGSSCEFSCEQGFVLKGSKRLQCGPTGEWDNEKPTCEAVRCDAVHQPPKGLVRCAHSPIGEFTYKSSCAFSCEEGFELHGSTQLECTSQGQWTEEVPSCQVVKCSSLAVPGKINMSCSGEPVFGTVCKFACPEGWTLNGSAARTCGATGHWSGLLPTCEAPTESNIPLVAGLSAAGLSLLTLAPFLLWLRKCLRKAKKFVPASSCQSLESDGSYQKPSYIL

`Cc1ccc2n[nH]nc2c1`: the result in [1], in experiment [2], in experiment [3], in experiment [4], in experiment [5] and in experiment [6] was inactive. Further, the result in experiment [7], in experiment [8], in experiment [9], in experiment [10], in experiment [11] and in experiment [12] was inactive. The outcome in experiment [13], in [14], in [15], in experiment [16], in [17] and in [18] was inactive. The outcome in experiment [19] and in experiment [20] was inactive.
Consider `Nc1cc([N+](=O)[O-])ccc1Cl`, for which the result in [1], in [2], in experiment [3], in [4], in [5] and in [6] was inactive. Besides, the result in experiment [7], in experiment [8], in experiment [9], in [10], in experiment [11] and in experiment [12] was inactive. Moreover, the result in [13], in experiment [14], in [15], in experiment [16], in experiment [17] and in experiment [18] was inactive. The result in experiment [19] and in experiment [20] was inactive.
On to `COC(=O)c1ccc(C)cc1`, for which the outcome in [1], in experiment [2], in experiment [3], in experiment [4], in experiment [5] and in experiment [6] was inactive. The outcome in experiment [7], in experiment [8], in experiment [9], in experiment [10], in experiment [11] and in experiment [12] was inactive. The outcome in [13], in [14], in experiment [15], in [16], in experiment [17] and in [18] was inactive. Besides, the result in [19] and in experiment [20] was inactive.
Take `Cc1ccc(Nc2ccc(O)c3c2C(=O)c2ccccc2C3=O)cc1`: the outcome in experiment [1], in experiment [2], in [3], in [4], in experiment [5] and in [7] was inactive. Besides, the result in experiment [8], in experiment [9], in experiment [10], in experiment [11], in [12] and in experiment [13] was inactive. For the same compound, the outcome in experiment [14], in [15], in experiment [16], in experiment [17], in [18] and in experiment [19] was inactive. Moreover, the outcome in [20] was inactive. Besides, in experiment [6], the AC50 (in general, the concentration at which the activity in the assay is half-maximal) was 1.61 µM (active).
In the case of `CC(C)(COC(=O)c1ccccc1)COC(=O)c1ccccc1`, the AC50 in [1] was 31.5 µM (active); in experiment [2], 34.3 µM (active); in experiment [5], 16.1 µM (active); in experiment [6], 32.9 µM (active); in experiment [16], 32 µM (active); in experiment [19], 31.3 µM (active). Besides, the outcome in experiment [3], in [4], in experiment [7], in experiment [8], in experiment [9] and in experiment [10] was inactive. Further, the result in experiment [11], in [12], in experiment [13], in [14], in [15] and in experiment [17] was inactive. Further, the outcome in experiment [18] and in experiment [20] was inactive.
Turning to `CC(C)c1ccc(C(C)C)cc1`, the AC50 in experiment [1] is 36.1 µM (active); in experiment [6], 36.2 µM (active); in experiment [11], 31.8 µM (active); in [17], 32.1 µM (active). Besides, the outcome in [2], in [3], in [4], in experiment [5], in experiment [7] and in [8] was inactive. Also, the outcome in [9], in [10], in experiment [12], in experiment [13], in [14] and in experiment [15] was inactive. The result in [16], in experiment [18], in experiment [19] and in experiment [20] was inactive.
